Inconclusive results are not listed. Activity calls are given as the source filed them. Calls follow the shape of the dose curve; as a rule, active = well fitted curve in the direction sought with a large enough effect in the repeat runs; inconclusive = weak or mixed curves; inactive = no such curve, though single readings can be large; an effect the other way counts as inactive or inconclusive.
Key:
[1] = A CellTox Green Cytotoxicity Assay to monitor cytotoxicity in HepG2 cells - 16 hour (AID 1224876); also: nearly all actives have a fitted effect of over 45% in size
Outline: (§1)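 Using 1536-well format, dye-containing HepG2 suspension was seeded, allowed 5 h at 37 C/5% CO2, dosed by pintool with compounds, positive and negative controls, and imaged for fluorescence across 40 h.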

[2] = qHTS RealTime-Glo MT Cell Viability Assay in HepG2 cells - 32 hour (AID 1224877); also: nearly all actives have a fitted effect of over 55% in size
Outline: (§2)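 qHTS, HepG2, 600 cells/well, RealTime-Glo (NanoLuc + prosubstrate) added with cells; 5 h preincubation; DMSO compound addition; 37 C; luminescence at 0/8/16/24/32/40 h.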

[3] = A CellTox Green Cytotoxicity Assay to monitor cytotoxicity in HepG2 cells - 24 hour (AID 1224878); also: nearly all actives have a fitted effect of over 45% in size
Outline: as §1

[4] = A CellTox Green Cytotoxicity Assay to monitor cytotoxicity in HepG2 cells - 40 hour (AID 1224879); also: nearly all actives have a fitted effect of over 40% in size
Outline: as §1

[5] = qHTS RealTime-Glo MT Cell Viability Assay in HEK293 cells - 0 hour (AID 1224880); also: top concentration of the series differs between compounds; nearly all actives have a fitted effect of over 45% in size
Outline: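 Viable HEK293 cells reduce a cell-permeant prosubstrate; the product diffuses out and is consumed by NanoLuc in the medium to give light. Compounds went in after a 5 h incubation and plates were read over the treatment course.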

[6] = A CellTox Green Cytotoxicity Assay to monitor cytotoxicity in HEK293 cells - 32 hour (AID 1224881); also: nearly all actives have a fitted effect of over 40% in size
Outline: (§3)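 Fluorescence intensity, read at 0, 8, 16, 24, 32 and 40 h of compound treatment, reflected dye binding to DNA of dead HEK293 cells; compounds (23 nL, DMSO) were added 5 h after plating cells with reagent.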

[7] = A CellTox Green Cytotoxicity Assay to monitor cytotoxicity in HepG2 cells - 0 hour (AID 1224882); also: nearly all actives have a fitted effect of over 35% in size
Outline: as §1

[8] = A CellTox Green Cytotoxicity Assay to monitor cytotoxicity in HEK293 cells - 8 hour (AID 1224884); also: nearly all actives have a fitted effect of over 35% in size
Outline: as §3

[9] = qHTS RealTime-Glo MT Cell Viability Assay in HepG2 cells - 16 hour (AID 1224885); also: nearly all actives have a fitted effect of over 50% in size
Outline: as §2

[10] = A CellTox Green Cytotoxicity Assay to monitor cytotoxicity in HepG2 cells - 32 hour (AID 1224883); also: nearly all actives have a fitted effect of over 50% in size
Outline: as §1

Measured: Potency

CCOC(=O)C(=O)c1csc(NC=O)n1
not listed: [10]
inactive: all other assays above

C[C@H](CCC(=O)O)[C@H]1CC[C@H]2[C@@H]3[C@H](O)C[C@@H]4C[C@H](O)CC[C@]4(C)[C@H]3C[C@H](O)[C@]12C
not listed: [10]
inactive: all other assays above

Nc1cc(S(=O)(=O)O)ccc1S(=O)(=O)O
inactive: all assays above

Nc1cc(Cl)cc(S(=O)(=O)O)c1O
not listed: [8]
inactive: all other assays above

CN(C)CCCNCCC#N
not listed: [10]
inactive: all other assays above

O=C1OC(=O)c2cc(Oc3ccc4c(c3)C(=O)OC4=O)ccc21
not listed: [7] | [9]
inactive: all other assays above

Cc1nc2n(c(=O)c1CCN1CCC(C(=O)c3ccc(F)cc3)CC1)CCS2
not listed: [10]
inactive: all other assays above

CCCCC[Si](OCC)(OCC)OCC
not listed: [10]
inactive: all other assays above

O=C(O)c1ccc(OCCN2CCCCC2)cc1
not listed: [10]
inactive: all other assays above

CC(=O)N1CCN(c2ccc(O)cc2)CC1
inactive: all assays above

C=CCOCC(O)CCl (stereo unspecified)
not listed: [9] | [10]
inactive: all other assays above

N#CCCOCCOCCC#N
not listed: [9] | [10]
inactive: all other assays above

CCC(=O)OCCC(C)CCC=C(C)C (stereo unspecified)
not listed: [5]
inactive: all other assays above

Cc1ccc(C(=O)C(=O)O)cc1C
not listed: [6]
inactive: all other assays above

CCCCCCCCCCCCCCCCCCN(C)C
not listed: [6] | [8] | [10]
inactive: all other assays above

C=CC(C)(O)CC/C=C(\C)CC (stereo unspecified)
not listed: [5] | [9]
inactive: all other assays above

O=c1cc(O)c(Cl)c[nH]1
not listed: [7]
inactive: all other assays above

Cc1cccc(NC(=S)N(C)C)c1
not listed: [7] | [10]
inactive: all other assays above

CCCCC(=O)N(C)C
not listed: [5]
inactive: all other assays above
